Columns and labels:
Test in all cases: PBM binding z-score (relative to random genomic background probes); higher = stronger binding; sequences stand for … in GC…GCGATTGACAGCGTAGAATGAAGG
[1] = system: FXR:RXRa (NR concentration 270 nM, RXRa partner concentration 90 nM)
Procedure, shortened: (§1)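 On custom Agilent 4×180K arrays, double-stranded probes with 34-nt variable regions carried direct-repeat seeds, single-nucleotide variants, half-site ablations or random human genomic background. Ligand-free nuclear receptor dimers were applied for 1 h, and binding was read with antibodies against each partner (one per run). Binding z-scores come from regression-normalized fluorescence, with the random background probes as reference.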

[2] = system: LXRa:RXRa (NR concentration 270 nM, RXRa partner concentration 90 nM)
Procedure, shortened: as §1

[3] = system: LXRa homodimer (NR concentration 270 nM)
Procedure, shortened: as §1

[4] = system: LXRb:RXRa (NR concentration 270 nM, RXRa partner concentration 90 nM)
Procedure, shortened: as §1

[5] = system: LXRb homodimer (NR concentration 270 nM)
Procedure, shortened: as §1

[6] = system: PPARa:RXRa (NR concentration 270 nM, RXRa partner concentration 90 nM)
Procedure, shortened: as §1

[7] = system: PPARg:RXRa (NR concentration 180 nM, RXRa partner concentration 90 nM)
Procedure, shortened: as §1

[8] = system: PPARg:RXRa 270nM:90nM, anti-RXR (NR concentration 270 nM, RXRa partner concentration 90 nM)
Procedure, shortened: as §1

[9] = system: PPARg:RXRa 30nM:10nM, anti-RXR (NR concentration 30 nM, RXRa partner concentration 10 nM)
Procedure, shortened: as §1

[10] = system: PPARg:RXRa 90nM:30nM, anti-RXR (NR concentration 90 nM, RXRa partner concentration 30 nM)
Procedure, shortened: as §1

[11] = system: PPARg:RXRa DBDmut IVT, anti-RXR (DBD mutation: RXRa K156A/R161A, NR concentration 270 nM, RXRa partner concentration 90 nM)
Procedure, shortened: as §1

[12] = system: PPARg:RXRa IVT, anti-PPARg (NR concentration 270 nM, RXRa partner concentration 90 nM)
Procedure, shortened: as §1

[13] = system: PPARg DBDmut:RXRa IVT, anti-PPARg (DBD mutation: PPARg1 K132A/R137A, NR concentration 270 nM, RXRa partner concentration 90 nM)
Procedure, shortened: as §1

[14] = system: PPARg DBDmut IVT, anti-PPARg (DBD mutation: PPARg1 K132A/R137A, NR concentration 270 nM)
Procedure, shortened: as §1

[15] = system: PPARg homodimer (NR concentration 180 nM)
Procedure, shortened: as §1

[16] = system: PXR:RXRa (NR concentration 270 nM, RXRa partner concentration 90 nM)
Procedure, shortened: as §1

[17] = system: PXR homodimer (NR concentration 270 nM)
Procedure, shortened: as §1

[18] = system: RARa:RXR (NR concentration 270 nM, RXRa partner concentration 90 nM)
Procedure, shortened: as §1

[19] = system: RARa homodimer (NR concentration 270 nM)
Procedure, shortened: as §1

[20] = system: RARb:RXRa (NR concentration 270 nM, RXRa partner concentration 90 nM)
Procedure, shortened: as §1

Row | Sequence | PBM binding z-score [1] | PBM binding z-score [2] | PBM binding z-score [3] | PBM binding z-score [4] | PBM binding z-score [5] | PBM binding z-score [6] | PBM binding z-score [7] | PBM binding z-score [8] | PBM binding z-score [9] | PBM binding z-score [10] | PBM binding z-score [11] | PBM binding z-score [12] | PBM binding z-score [13] | PBM binding z-score [14] | PBM binding z-score [15] | PBM binding z-score [16] | PBM binding z-score [17] | PBM binding z-score [18] | PBM binding z-score [19] | PBM binding z-score [20]
1 | CCTAGCAGGCCAGGGTCCCTCAAGCATTTCGCTT | -0.373 | -0.567 | -0.782 | -0.712 | -1.31 | -0.381 | -0.884 | -0.699 | -1.41 | -0.959 | -0.423 | -0.501 | -1.5 | -1.43 | -0.522 | -0.483 | -0.449 | -0.227 | -0.786 | -0.0655
2 | TCAAATAGGTAATACAGGTGAAAGTCGGCATCTA | 0.834 | 1.29 | 0.418 | 0.892 | 0.0118 | 2.04 | 1.14 | 2.72 | 4.16 | 3.5 | 3.6 | 2.94 | 1.25 | 1.14 | 0.815 | 0.771 | 0.46 | 0.82 | 1.66 | 0.777
3 | TCTATAAGTTGAAGGGCAACCGACGAGTCCGTTT | 0.654 | 0.764 | -0.0358 | 0.57 | 0.00788 | 1.27 | 0.844 | 2.82 | 3.72 | 3.29 | 2.03 | 0.839 | 0.713 | 0.947 | 0.68 | 0.812 | 0.652 | 0.558 | 0.192 | 1.93
4 | CCTCGGACGACAACAGGAGGTCAGAGCTGCCAGA | 0.715 | 1.65 | 1.91 | 1.42 | 0.113 | 1.73 | 0.478 | -0.0139 | -0.511 | -0.34 | -0.649 | 0.0157 | -0.728 | -1.24 | 1.84 | 1.67 | 0.467 | 2.11 | 0.372 | 1.96
5 | TCTTGTAGATCATCAGGAGGTTAAGAAAGATCGA | 0.0818 | 1.07 | -0.0921 | 0.94 | -0.422 | 1.1 | -0.109 | 1.34 | 2.4 | 1.84 | 1.49 | 0.887 | 1.1 | -0.169 | -0.101 | 0.787 | -0.453 | 0.957 | -0.298 | 0.52
6 | GTTTACGGGTCAAAGGTTATAGCATGAATAGAAT | 6.92 | 5.94 | 0.633 | 6 | 0.401 | 6.92 | 11.3 | 9.13 | 9.06 | 10.1 | 4.49 | 6.3 | 1.34 | 0.914 | 2.36 | 6.4 | 0.568 | 8.19 | 0.857 | 4.66
7 | CCTAGCAGGCCAATCAGGGTCACTCAAGGCTTGA | 2.6 | 3.39 | -0.0064 | 3.03 | -0.752 | 3.63 | 0.949 | 1.33 | -0.454 | 0.361 | 1.3 | 1.7 | -0.834 | -1.49 | 0.893 | 4.07 | -0.258 | 3.42 | -0.49 | 2.36
8 | GCTTACGGGTCAAAGGGTATAGCATGAATAGAAT | 6.94 | 4.45 | 0.132 | 4.28 | 0.557 | 6.21 | 9 | 7.96 | 7.14 | 8.29 | 4.35 | 5.08 | 1.19 | 2.3 | 2.55 | 4.16 | 0.626 | 5.66 | 0.592 | 4.09
9 | TAGCCTAGGACATTGGGCCAGTATAGTACGCATC | -0.399 | -0.701 | -0.544 | -0.775 | -0.541 | -0.477 | 0.608 | -0.283 | -0.241 | -0.224 | -0.0779 | 0.309 | -0.136 | -0.693 | -0.568 | -0.674 | -0.291 | -0.557 | -0.0644 | -0.123
10 | ACAGACAGGTGAGTGAAGGTAACTCTGCTGGACG | 0.466 | 0.168 | -0.478 | -0.2 | -0.638 | 0.435 | 0.657 | -0.0647 | -0.0941 | 0.019 | 0.709 | 0.604 | 0.385 | 0.0284 | -0.0621 | -0.18 | -0.457 | 0.173 | -0.76 | 0.594
11 | TCGAGTAGGTTAGGGGCATTCTGAATGGCGTCGA | 0.16 | 0.0463 | -0.301 | 0.694 | -0.421 | 1.08 | 0.543 | 2.02 | 1.09 | 1.41 | 2.23 | 1.58 | -0.74 | -0.137 | 0.496 | 0.244 | 0.106 | 0.337 | -0.415 | 0.807
12 | CCTGCTAGATCAATGGTCAGCTAAAGCAGCTCGC | -0.932 | -0.902 | -0.811 | -0.945 | -0.566 | -0.697 | -0.182 | 0.115 | -0.8 | -0.292 | -0.539 | -0.867 | -1.21 | -1.31 | -0.942 | -0.879 | -0.691 | -0.744 | -0.962 | -0.116
13 | TCATATAGGTAATACAGGGGAAAGTCGGCATCTA | 1.29 | 1.31 | 0.263 | 1.21 | 0.513 | 1.55 | 1.01 | 2.49 | 4.47 | 3.25 | 4.42 | 2.56 | 1.36 | 0.581 | 0.957 | 0.783 | 0.581 | 1.08 | 0.911 | 0.566

Source: the supplement of paper PMC6555819
